The list is not random: actives were taken first. Their share in the collection is about 8.9%.
DRD3 antagonist = qHTS of D3 Dopamine Receptor Antagonist: qHTS; D(3) dopamine receptor (Homo sapiens), P35462; D3R cells, DiscoveRx beta-arrestin luminescence, antagonist mode; active compounds read low; max response, negative = inhibition, %; actives 2.5% (n = 360,000); AID 652054, 2013; in the data active = max response below about -50%; inconclusive = no clear call, values can overlap the other calls; also: % is scaled to controls: 0 for no effect and ±100 for the full control effect
Target sequence (P35462 whole entry, looked up): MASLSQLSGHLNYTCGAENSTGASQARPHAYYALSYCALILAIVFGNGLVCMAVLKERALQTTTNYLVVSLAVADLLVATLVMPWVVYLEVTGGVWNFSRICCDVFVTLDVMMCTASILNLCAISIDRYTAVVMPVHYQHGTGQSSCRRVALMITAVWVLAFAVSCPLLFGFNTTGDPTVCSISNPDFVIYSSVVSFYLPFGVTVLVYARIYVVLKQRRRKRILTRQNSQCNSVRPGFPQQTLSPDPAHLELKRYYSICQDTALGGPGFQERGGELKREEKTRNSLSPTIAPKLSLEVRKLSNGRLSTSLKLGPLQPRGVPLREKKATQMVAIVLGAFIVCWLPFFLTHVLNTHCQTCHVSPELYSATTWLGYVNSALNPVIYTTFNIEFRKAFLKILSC
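Cells expressing the human receptor were seeded at 1500 cells/well, incubated overnight at 37 degrees C in 5% CO2, then exposed to library compounds with dopamine controls for 90 minutes at 37 degrees C before luminescent detection.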
KB-3-1 cytotox = qHTS assay for MDR1-selective chemotherapeutics: Primary screen using the parental adenocarcinoma cell KB-3-1. KB-3-1 viability, CellTiter-Glo ATP luminescence, 72 h. Potency, µM (doses to about 46.1 µM), hits mostly cytotoxic. actives 1.4% (n = 400,000). AID 1347075, 2019; also: potency is read from the fitted curve at half-maximal effect; % is scaled to controls: 0 for no effect and ±100 for the full control effect; nearly all actives have a fitted effect of over 60% in size
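Cells are dispensed, compounds pinned in, plates held at 37 °C for 72 h, then CellTiter-Glo is added and luminescence read after 10 minutes. Cell line: parental KB-3-1 in phenol-red-free DMEM, 10% FBS.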
SW480 rereplic = A quantitative high throughput screen for small molecules that induce DNA re-replication in SW480 colon adenocarcinoma cells; Potency, µM (doses to about 46.1 µM), inactives show top-dose re-replication activation, most hits filed as activators; AID 624297, 2012; actives 1.8% (n = 340,000); SW480 DNA re-replication, Hoechst DNA content imaging, 48 h; also: potency is read from the fitted curve at half-maximal effect; % of control where 0% means no effect; nearly all actives have a fitted effect of over 55% in size
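250 cells/well; 23 nL cpd via pin tool; 48 hr, 37 C, 5% CO2; Hoechst 40 min; imager read of total nuclear intensity, ex 405/em 500-530 nm.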
KB-V1 cytotox = qHTS assay for MDR1-selective chemotherapeutics: Primary screen using the drug-selected MDR subline cells KB-V1 | KB-V1 MDR cells viability, CellTiter-Glo, 72 h | Potency, µM (top dose mostly 46.1 µM), usual class: cytotoxic | actives 3.4% (n = 400,000) | AID 1347076, 2019; also: potency is read from the fitted curve at half-maximal effect; % is scaled to controls: 0 for no effect and ±100 for the full control effect; nearly all actives have a fitted effect of over 60% in size
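KB-V1 cells (P-gp-expressing MDR subline of KB-3-1) in phenol-red-free DMEM with 10% FBS were exposed to library compounds over a concentration series for 72 h at 37 degrees C. Viability read by CellTiter-Glo luminescence; concentration-effect curves fitted after normalization.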
MCF10A rerep = A quantitative high throughput screen for small molecules that induce DNA re-replication in MCF 10a normal breast cells. Potency, µM (titrated, usually from 46.1 µM), inactives show at the top dose activity, positive = re-replication, hits mostly activators. actives 2.9% (n = 350,000). MCF 10A DNA re-replication, Hoechst nuclear intensity, 48 h; also: potency is read from the fitted curve at half-maximal effect; % of control where 0% means no effect; nearly all actives have a fitted effect of over 50% in size
DRD3 agonist = qHTS of D3 Dopamine Receptor Agonist: qHTS; AID 652048, 2013; D3R DiscoveRx beta-arrestin cells, luminescence, 90 min; actives 0.58% (n = 410,000); max activation, %; in the data active = max activation above about 30%; also: 0% is about no effect
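Cells at 1500/well, incubated overnight, then treated with pinned compounds (dopamine as control) for 90 min at 37 degrees C. DiscoveRx reagent added for 30 - 60 minutes at room temperature; luminescence read.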
* = called active by the depositor; i = inactive; ? = inconclusive; . = no result given; ! = not active in a repeat; [ ] = another dose, or the depositor's remark. Unless noted, calls follow the shape of the dose curve; as a rule, active = well fitted curve in the direction sought with a large enough effect; inconclusive = small, poorly fitted or top-dose-only effect, or another doubt; inactive = no such curve, though single readings can be large; an effect the other way counts as inactive or inconclusive.

SMILES	DRD3 antagonist	KB-3-1 cytotox	SW480 rereplic	KB-V1 cytotox	MCF10A rerep	DRD3 agonist
N=c1cc(C2(O)CCCCC2)n2c(nc3ccccc32)s1	18	?	?	16µM*	18µM*	0
O=C(NCc1nc2ccccc2[nH]1)c1cccc(S(=O)(=O)N2CCCCC2)c1	-9	i	-7%	i	1%	-5
C=CC[C@@H](CC(=O)N(CCO)Cc1ccccc1)C(=O)N[C@H](C)COC(=O)[C@@H](CC=C)Cc1ccc(F)cc1	162	i	0%	i	?	40*
Cc1ccc(CN2C(=O)c3ccccc3Sc3ccc(C(=O)NC4CCCCC4)cc32)cc1	.	.	.	.	.	8
O=C(Cn1nc(-c2ccc(Cl)cc2)ccc1=O)NCc1ccccc1Cl	.	i	.	?	.	-12
Cc1cc2nc(CCN(Cc3cccnc3)C(=S)Nc3ccccc3)[nH]c2cc1C	-11	i	4%	?	16µM*	-5
CCOc1ccc(-c2nnc(SCC(=O)Nc3ccc4c(c3)c3ccccc3n4CC)n2N)cc1	-14	i	?	i	10µM*	22
CCC(=O)Nc1ccccc1-c1nc2ccccc2n(CC(=O)c2ccc(Br)cc2)c1=O	.	i	.	i	.	1
O=C(C1CC(c2ccccc2O)=NO1)N1CCc2ccccc2C1 (configuration not stated)	-95*	i	-1%	i	-2%	-2
Cc1ccc(-c2nc3sccn3c2Nc2ccccc2C)cc1	.	i	.	i	.	9
CCOc1ccccc1CNC(=O)c1cnc2sc(N3CCC(C)CC3)nn2c1=O	.	i	.	i	.	0
COC(=O)c1c(NC(=O)c2ccco2)sc(C)c1C	13	i	?	i	?	1
O=c1cc(-c2ccccc2F)oc2ccccc12	?	i	-1%	?	15%	-7
Cc1nc(COC(=O)c2cc(O)c3ccccc3c2O)cs1	-8	i	7.3µM*	i	?	-5
COC1CCCN(C(=O)c2ccc3oc(Cc4ccc(Cl)cc4)nc3c2)C1 (configuration not stated)	4	i	-5%	2.6µM*	9%	16
O[C@H]1C[C@H](c2ccccc2)N(CC2CCCCC2)C[C@@H]1n1cc(C2CC2)nn1	-7	?	.	i	.	3
COCc1cc(C)nc2sc3c(c12)NC(c1ccc(O)cc1)N(c1ccc(C)cc1)C3=O (configuration not stated)	.	.	.	.	.	-15
Cn1ncc2c(N3CCN(c4ccccc4F)CC3)ncnc21	29	i	1%	?	2%	30*!
CC1CC(C)CN(CCOCCSc2ccc(Cl)cc2)C1 (configuration not stated)	-80*	i	?	i	16µM*	-14
NS(=O)(=O)c1ccc(N2N=C(c3ccccc3)CC2c2ccccc2)cc1 (configuration not stated)	3	?	13µM*	?	8.2µM*	2
Cc1nn(-c2ccccc2)c(C)c1C(=O)OCC(=O)Nc1ccccc1	1	i	-1%	10µM*	-1%	5
Cc1ccc(NC2SC(=O)N(Cc3cccc(C(=O)O)c3)C2=O)cc1 (configuration not stated)	?	i	8%	i	8%	1
CCCCCn1c(CNC(=O)c2ccc(F)cc2)nc2ccccc21	.	i	.	?	.	-20
CNC(=S)N/N=C/c1ccc(-c2cc([N+](=O)[O-])ccc2Cl)o1	-2	7.3µM*	-5%	i	4%	3
Cc1oc(-c2ccc(Cl)cc2)[n+]([O-])c1C	-67*	i	0%	i	14%	-2

Screens (PubChem BioAssay)
